The nature of assay [1]: qHTS assay to identify small molecule agonists of the RXR signaling pathway - cell viability counter screen (AID 1159529).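 Note: HEK 293T cells carrying an RXR-alpha UAS beta-lactamase reporter; series mostly up to about 77 µM; nearly all actives have a fitted effect of over 50% in size.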 A digest of the protocol: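 HEK 293T RXRa-bla cells, 2% CS-FBS; 5 h settle; cpd 16 h 37 C, 5% CO2; CellTiter-Glo 30 min RT, luminescence. Tetraoctyl ammonium bromide as positive control.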
Background: qHTS replaces the single test concentration by a dilution series.

A short description of assay [2]: qHTS assay to identify small molecule antagonists of the retinoid acid receptor (RAR) signaling pathway - cell viability counter screen (AID 1159551). Note: nearly all actives have a fitted effect of over 35% in size. A digest of the protocol:
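Luminescent ATP quantitation (CellTiter-Glo) gave cell viability in C3RL4 cells exposed to test chemicals for 6 h at 37 C alongside 1 uM final retinol.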

Assay [3] can be described thus: qHTS assay to identify small molecule antagonists of the retinoic acid receptor (RAR) signaling pathway (AID 1159552; note: nearly all actives have a fitted effect of over 50% in size; note: potency is the fitted concentration of half-maximal effect). A digest of the protocol:
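Cells of the C3RL4 line were seeded, incubated overnight, then dosed with compounds in DMSO followed immediately by retinol (1 uM final). Six hours later luciferase detection reagent went in; signal was measured after 30 min at RT.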

Assay [4] can be described thus: qHTS assay to identify small molecule agonists of the retinoic acid receptor (RAR) signaling pathway (AID 1159553). Note: potency is the fitted concentration of half-maximal effect. The procedure, abridged:
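Luminescence from a RARE-driven luciferase reporter in C3RL4 cells served as the read-out, measured after 30 min with detection reagent at room temperature. Compounds in DMSO were applied for 6 hr at 37 C following overnight seeding.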

Assay [5] can be described thus: qHTS assay to identify small molecule antagonists of the estrogen related receptor (ERR) signaling pathway from Tox21 library - cell viability counter screen (AID 1224834). Note: nearly all actives have a fitted effect of over 30% in size. A digest of the protocol:
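Fluorescence from CellTiter-Fluor gives the viability read-out, taken 30 min after reagent addition. Before that, ERR cells seeded 6 h earlier were incubated with compounds for 17.5 h at 37 C.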

The target of assay [6] is Luciferin 4-monooxygenase (Photinus pyralis) (UniProt P08659). In words: qHTS assay to identify small molecule inhibitors of firefly luciferase (AID 1224835). Note: nearly all actives have a fitted effect of over 25% in size. Note: potency is the fitted concentration of half-maximal effect. The procedure, abridged: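 Biochemical qHTS: compounds run as interplate titrations against purified firefly enzyme, with D-luciferin and ATP each at its KM concentration. Light output recorded by CCD imaging.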
The nature of assay [7]: qHTS assay to identify small molecule agonists of the constitutive androstane receptor (CAR) signaling pathway - cell viability counter screen (AID 1224836). Note: nearly all actives have a fitted effect of over 45% in size. Note: potency is the fitted concentration of half-maximal effect. The procedure, abridged: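 HepG2-CYP2B6-hCAR, 2500 cells/well, 4 h pre-incubation; cpd 15 conc + PK11195 0.75 uM final; 23 h, 37 C/5% CO2; CellTiter-Fluor, fluorescence.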
The nature of assay [8]: qHTS assay to identify small molecule antagonists of the constitutive androstane receptor (CAR) signaling pathway - cell viability counter screen (AID 1224837). Note: series mostly up to about 92 µM; nearly all actives have a fitted effect of over 45% in size. A digest of the protocol: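 HepG2-CYP2B6-hCAR cells, 2500/well, 4 hr pre-incubation; compound titration, 15 conc.; CITCO 50 nM final; 23 hr, 37 C/5% CO2; CellTiter-Fluor, fluorescence intensity.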
Assay [9] addresses Nuclear receptor subfamily 1 group I member 3 (Homo sapiens) (UniProt Q14994). In words: qHTS assay to identify small molecule antagonists of the constitutive androstane receptor (CAR) signaling pathway (AID 1224838).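 Note: HepG2 cells stably expressing hCAR with CYP2B6 luciferase reporter stimulated by CITCO; nearly all actives have a fitted effect of over 40% in size.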 Note: potency is the fitted concentration of half-maximal effect. The procedure, abridged:
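HepG2-CYP2B6-hCAR cells; 4 h pre-incubation; cpd (15 conc) + CITCO 50 nM final; 24 h, 37 C/5% CO2; ONE-Glo, luminescence.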

Assay [10] shares this target. As to the kind of experiment: qHTS assay to identify small molecule agonists of the constitutive androstane receptor (CAR) signaling pathway (AID 1224839). Note: nearly all actives have a fitted effect of over 15% in size. Note: potency is the fitted concentration of half-maximal effect. The procedure, abridged:
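HepG2-CYP2B6-hCAR cells, 2500/well, 4 h pre-incubation; compounds 15 conc.; PK11195 0.75 uM final; 24 h, 37 C/5% CO2; ONE-Glo luciferase read.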

Assay [11] in a line: qHTS assay to identify small molecule antagonists of the estrogen related receptor signaling pathway with the pleiotropic PPARgamma coactivator (PGC) from Tox21 10K library - cell viability counter screen (AID 1224840; active = well fitted cell-killing curve with a large enough effect in the repeat runs, not every such curve was filed as active; note: nearly all actives have a fitted effect of over 40% in size). The procedure, abridged: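 PGC/ERR cells, 2,000/well; 6 h pre-incubation 37 C/5% CO2; cpd in DMSO via pin tool; 17.5 h 37 C; CellTiter-Fluor, 30 min; fluorescence.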

A short description of assay [12]: qHTS assay to identify small molecule antagonists of the estrogen related receptor signaling pathway with the pleiotropic PPARgamma coactivator (PGC) from Tox21 10K library (AID 1224841; call rule not given here; note: series mostly up to about 92 µM; actives are mostly falling curves and most rising ones were filed inactive; nearly all actives have a fitted effect of over 50% in size). A digest of the protocol:
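PGC/ERR cell line, 2,000 cells/well; 6 h pre-incubation 37 C/5% CO2; compounds (DMSO) pinned in; 18 h, 37 C; One-Glo, 30 min RT; luminescence.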

Assay [13] in a line: qHTS assay to identify small molecule agonists of the estrogen related receptor signaling pathway with the pleiotropic PPARgamma coactivator (PGC) from Tox21 10K library (AID 1224842). Note: nearly all actives have a fitted effect of over 15% in size. Note: potency is the fitted concentration of half-maximal effect. The procedure, abridged: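 PGC/ERR reporter cell line, 2,000 cells per well, incubated 6 h at 37 C before 23 nL compound in DMSO was added. After 18 h at 37 C, One-Glo luminescence read following 30 min at room temperature.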

Assay [14] concerns the target Thyrotropin receptor (Homo sapiens) (UniProt P16473). As to the kind of experiment: qHTS assay to identify small molecule agonists of the thyroid stimulating hormone receptor (TSHR) signaling pathway (AID 1224843; calls by dose curve; note: nearly all actives have a fitted effect of over 45% in size). The procedure, abridged:
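TSHR-HEK293 cells in agonist mode, 30 min room-temperature step, then cAMP measured by competitive HTRF (cAMP-d2 with anti-cAMP cryptate) after 1 h at room temperature. Tested at 15 concentrations in triplicate.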

A short description of assay [15]: qHTS assay to identify small molecule antagonists of the estrogen related receptor (ERR) signaling pathway - cell viability counter screen (AID 1224818).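 Note: series mostly up to about 46 µM; viability measured after 17.5 h of compound exposure.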 The procedure, abridged: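 Multiplexed counter screen to separate cytotoxic compounds from true ERR modulators. ERR cells received DMSO-dissolved compounds after a 6 h pre-incubation, were exposed 17.5 h at 37 C, then assayed with CellTiter-Fluor fluorescence.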

Assay [16] is described as follows: qHTS assay to identify small molecule antagonists of the estrogen related receptor signaling pathway with the pleiotropic PPARgamma coactivator (PGC) cell viability counter screen (AID 1224822; note: series mostly up to about 46 µM). The procedure, abridged:
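Cells: PGC/ERR, 2,000/well, 1536-well format. Pre-incubation 6 h, 37 C/5% CO2. Compound exposure 17.5 h, 37 C. Detection: CellTiter-Fluor, 30 min, fluorescence.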

Assay [17] in a line: qHTS assay to identify small molecule agonists of the estrogen related receptor (ERR) signaling pathway (AID 1224820). The procedure, abridged:
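Cells: ERR line from NTP, 2,000/well. Pre-incubation 6 h, 37 C/5% CO2. Compound (DMSO) pin transfer, 18 h 37 C. One-Glo, 30 min RT, luminescence.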

A short description of assay [18]: qHTS assay to identify small molecule agonists of the estrogen related receptor signaling pathway with the pleiotropic PPARgamma coactivator (PGC) (AID 1224823). The procedure, abridged:
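Steps: plate PGC/ERR cells at 2,000 cells/well; incubate 6 h, 37 C/5% CO2; pin-transfer compounds (DMSO); incubate 18 h, 37 C; add One-Glo; 30 min RT; read luminescence.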

Values joined by “and” are separate entries in the source; they are usually repeats but may differ in a detail not shown here. Identical values can stand only once. Results filed as inconclusive are left out. A structure can be active in one record and inactive in another. Active and inactive are the calls of the source. Unless noted, calls come from the whole dose curve; as a rule, active = well fitted curve in the direction sought with a large enough effect in the repeat runs; inconclusive = weak or mixed curves; inactive = no such curve, though single readings can be large; an effect the other way counts as inactive or inconclusive.

Sequence of Nuclear receptor subfamily 1 group I member 3 (Homo sapiens) (Q14994 whole entry, looked up): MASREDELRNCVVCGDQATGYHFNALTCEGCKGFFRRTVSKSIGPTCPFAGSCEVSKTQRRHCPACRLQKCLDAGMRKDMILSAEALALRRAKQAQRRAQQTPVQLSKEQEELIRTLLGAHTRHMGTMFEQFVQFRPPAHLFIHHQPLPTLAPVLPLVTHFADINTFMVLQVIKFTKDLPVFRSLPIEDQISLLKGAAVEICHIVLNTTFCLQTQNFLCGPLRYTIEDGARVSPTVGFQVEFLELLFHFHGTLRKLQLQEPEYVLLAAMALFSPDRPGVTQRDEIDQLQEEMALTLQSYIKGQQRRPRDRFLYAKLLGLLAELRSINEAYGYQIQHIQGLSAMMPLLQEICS
Sequence of Thyrotropin receptor (Homo sapiens) (P16473 whole entry, looked up): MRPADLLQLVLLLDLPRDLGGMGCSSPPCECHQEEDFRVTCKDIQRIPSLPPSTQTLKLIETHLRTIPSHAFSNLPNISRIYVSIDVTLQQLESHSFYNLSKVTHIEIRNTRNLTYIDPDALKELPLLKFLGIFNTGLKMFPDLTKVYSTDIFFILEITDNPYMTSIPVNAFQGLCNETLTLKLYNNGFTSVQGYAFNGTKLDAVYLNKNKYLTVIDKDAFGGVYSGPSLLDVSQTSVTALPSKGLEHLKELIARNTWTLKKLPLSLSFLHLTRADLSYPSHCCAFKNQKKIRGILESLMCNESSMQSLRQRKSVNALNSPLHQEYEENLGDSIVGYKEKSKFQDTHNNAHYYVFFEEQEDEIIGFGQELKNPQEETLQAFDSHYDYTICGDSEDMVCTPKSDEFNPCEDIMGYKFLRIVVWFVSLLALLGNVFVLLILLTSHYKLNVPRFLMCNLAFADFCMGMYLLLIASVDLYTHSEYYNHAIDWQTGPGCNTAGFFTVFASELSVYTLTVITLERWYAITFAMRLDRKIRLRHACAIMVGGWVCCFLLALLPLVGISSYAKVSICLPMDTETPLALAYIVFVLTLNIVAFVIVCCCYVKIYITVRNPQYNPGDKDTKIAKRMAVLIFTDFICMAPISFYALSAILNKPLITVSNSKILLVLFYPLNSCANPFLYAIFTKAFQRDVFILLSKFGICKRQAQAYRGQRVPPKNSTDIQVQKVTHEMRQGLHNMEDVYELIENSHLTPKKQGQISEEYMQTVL
Sequence of Luciferin 4-monooxygenase (Photinus pyralis) (P08659 whole entry, looked up): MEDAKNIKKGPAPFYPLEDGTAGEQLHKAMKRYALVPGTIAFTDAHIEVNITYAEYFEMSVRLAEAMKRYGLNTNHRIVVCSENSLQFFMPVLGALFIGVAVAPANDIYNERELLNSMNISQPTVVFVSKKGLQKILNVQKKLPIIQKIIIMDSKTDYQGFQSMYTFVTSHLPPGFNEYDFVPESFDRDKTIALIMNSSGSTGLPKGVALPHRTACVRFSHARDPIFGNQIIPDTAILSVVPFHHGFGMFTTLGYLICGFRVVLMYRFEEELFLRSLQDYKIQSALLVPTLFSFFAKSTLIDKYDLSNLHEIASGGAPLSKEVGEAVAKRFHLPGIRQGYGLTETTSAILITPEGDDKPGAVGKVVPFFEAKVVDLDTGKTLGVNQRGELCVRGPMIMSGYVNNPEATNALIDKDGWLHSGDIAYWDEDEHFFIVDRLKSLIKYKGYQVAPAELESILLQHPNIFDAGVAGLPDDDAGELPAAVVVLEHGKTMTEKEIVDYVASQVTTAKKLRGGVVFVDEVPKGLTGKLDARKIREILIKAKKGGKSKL

Take `COc1ccc(OC)c(C(O)CNC(=O)CN)c1` (stereo not given): the Potency entry in assay [1], in assay [2], in [3], in assay [4], in [5] and in assay [6] was “inactive” each time. Moreover, the Potency result in assay [7], in [8], in [9], in assay [10], in assay [11] and in assay [12] was “inactive” throughout. The Potency entry in assay [13] and in [14] was “inactive” in each case.
For the molecule `CC(C)OC(=O)C(C)(C)Oc1ccc(C(=O)c2ccc(Cl)cc2)cc1`, the Potency result in assay [1], in assay [2], in [3], in assay [4], in assay [15] and in assay [16] was “inactive” in each case. In addition, the Potency result in [7], in [8], in [9], in [11] and in assay [14] was “inactive” throughout. Also, the Potency in assay [6] is 34.7 µM (active); in assay [10], 54.5 µM (active) and 26.6 µM (active).
With `CCCCCCCCCC(=O)OC`, the Potency entry in assay [1], in assay [2], in assay [3], in assay [4], in assay [6] and in assay [7] was “inactive” each time. Moreover, the Potency entry in assay [8], in assay [9], in assay [10], in [11] and in [14] was “inactive” each time.
In the case of `O=P(O)(O)O`, the Potency result in [1], in assay [2], in assay [3], in [4], in [5] and in [7] was “inactive” throughout. Besides, the Potency entry in assay [8], in assay [11] and in [14] was “inactive” throughout.
Turning to `Cn1cnc([N+](=O)[O-])c1Sc1ncnc2nc[nH]c12`, the Potency result in assay [1], in assay [2], in assay [4], in assay [16], in assay [6] and in assay [10] was “inactive” each time. Also, the Potency entry in assay [11], in assay [12] and in assay [14] was “inactive” each time. Also, the Potency in assay [3] was 48.3 µM (active) and inactive; in assay [7], 6.82 µM (active); in [9], 4.83 µM (active) and 11.9 µM (active); in assay [13] it was 24.2 µM (active) and inactive. In addition, the outcome in assay [17] and in assay [18] was inactive.
For `C/C=C/C(=O)O`, the Potency entry in [1], in assay [2], in assay [3], in [4], in assay [5] and in assay [6] was “inactive” throughout. The Potency entry in [7], in assay [8], in assay [11], in assay [12], in assay [13] and in assay [14] was “inactive” in each case.
As to `O=Cc1ccccc1O`, the Potency entry in assay [1], in [2], in assay [3], in [4], in [6] and in assay [7] was “inactive” in each case. Also, the Potency entry in assay [8], in assay [9], in assay [10], in assay [11] and in assay [14] was “inactive” throughout.
With `O=C(/C=C/c1ccccc1)OCc1ccccc1`, the Potency entry in [1], in [2], in assay [3], in assay [7], in assay [8] and in assay [9] was “inactive” throughout. For the same molecule, the Potency result in [11] and in assay [12] was “inactive” in each case. The Potency in assay [4] was 30.6 µM (active) and 29.8 µM (active); in assay [6] it was 17.8 µM (active) and 9.77 µM (active); in assay [10], 29.8 µM (active).
In the case of `O=C(OCc1ccccc1)c1ccccc1O`, the Potency result in assay [1], in [2], in [3], in [5], in assay [7] and in [8] was “inactive” throughout. The Potency entry in assay [11] and in assay [14] was “inactive” in each case. Further, the Potency in [4] was 9.62 µM (active); in assay [6] it was 17.7 µM (active) and 12.6 µM (active).
With `O=C(c1ccccc1)c1ccccc1O`, the Potency entry in assay [1], in assay [2], in assay [3], in assay [4], in assay [5] and in assay [6] was “inactive” in each case. The Potency entry in [7], in assay [8], in assay [9], in assay [10], in assay [11] and in assay [12] was “inactive” each time. Moreover, the Potency entry in assay [13] and in assay [14] was “inactive” throughout.

The values above are taken from PubChem BioAssay (Tox21).
